# Experimental data: PubChem BioAssay AID1159580 (chemical genetic matrix, 2015)
# The campaign covered roughly 5,500 compounds. About 2,000 (36%) were called active. Inconclusive results (about 18%) are left out. The list shows a part of the results. Unmarked numbers belong to inactive results. No stated cut-off is given here; in the data, active means normalized growth mostly below about 0.91 (no sharp cut-off); inconclusive means no clear call, values can overlap the other calls; inactive means mostly above about 0.92.
# Test: chemical genetic growth profiling, strain panel (AID 1159580);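 further: tested at 20 µM; growth read once vehicle control cultures reached saturation at 30 °C; 1 = growth at the plate median or of vehicle wells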
# Conditions: growth OD
# [1] = S. cerevisiae deletion strains, locus YDL101C, strain DUN1, stronger effect = lower value
# [2] = S. cerevisiae deletion strains, locus YGR229C, strain SMI1, stronger effect = lower value
# [3] = S. cerevisiae deletion strains, locus YHR030C, strain SLT2, stronger effect = lower value
# [4] = S. cerevisiae deletion strains, locus YMR263W, strain SAP30, stronger effect = lower value
# [5] = S. cerevisiae deletion strains, locus YNL153C, strain GIM3, stronger effect = lower value
# [6] = S. cerevisiae deletion strains, locus YNL322C, strain KRE1, stronger effect = lower value
# [7] = S. cerevisiae deletion strains, locus YPL055C, strain LGE1, stronger effect = lower value
# [8] = S. cerevisiae deletion strains, locus YPL241C, strain CIN2, stronger effect = lower value
smiles,measurement,setting,value
COc1ccc(CNc2ccccc2-c2nc3ccccc3[nH]2)cc1,normalized growth,"S. cerevisiae deletion strains, locus YAL013W, strain DEP1, stronger effect = lower value",0.967
same,normalized growth,"S. cerevisiae deletion strains, locus YBR229C, strain ROT2, stronger effect = lower value",0.944
same,normalized growth,"S. cerevisiae deletion strains, locus YCL061C, strain MRC1, stronger effect = lower value",0.941
same,normalized growth,[1],0.937
same,normalized growth,"S. cerevisiae deletion strains, locus YDL134C, strain PPH21, stronger effect = lower value",0.87 (active)
same,normalized growth,"S. cerevisiae deletion strains, locus YDR150W, strain NUM1, stronger effect = lower value",0.934
same,normalized growth,"S. cerevisiae deletion strains, locus YEL061C, strain CIN8, stronger effect = lower value",0.861 (active)
same,normalized growth,"S. cerevisiae deletion strains, locus YGR078C, strain PAC10, stronger effect = lower value",0.952
same,normalized growth,[2],0.95
same,normalized growth,[3],0.431 (active)
same,normalized growth,"S. cerevisiae deletion strains, locus YHR087W, strain rtc3, stronger effect = lower value",0.92
same,normalized growth,"S. cerevisiae deletion strains, locus YJL187C, strain SWE1, stronger effect = lower value",0.978
same,normalized growth,"S. cerevisiae deletion strains, locus YJR043C, strain POL32, stronger effect = lower value",0.957
same,normalized growth,"S. cerevisiae deletion strains, locus YJR075W, strain HOC1, stronger effect = lower value",0.937
same,normalized growth,"S. cerevisiae deletion strains, locus YKL190W, strain CNB1, stronger effect = lower value",0.881 (active)
same,normalized growth,"S. cerevisiae deletion strains, locus YLR039C, strain RIC1, stronger effect = lower value",0.529 (active)
same,normalized growth,"S. cerevisiae deletion strains, locus YLR058C, strain SHM2 (second series), stronger effect = lower value",0.956
same,normalized growth,"S. cerevisiae deletion strains, locus YLR085C, strain ARP6, stronger effect = lower value",0.514 (active)
same,normalized growth,"S. cerevisiae deletion strains, locus YLR262C, strain YPT6, stronger effect = lower value",0.648 (active)
same,normalized growth,"S. cerevisiae deletion strains, locus YML094W, strain GIM5, stronger effect = lower value",0.882
same,normalized growth,"S. cerevisiae deletion strains, locus YMR219W, strain ESC1, stronger effect = lower value",0.983
same,normalized growth,[4],0.948
same,normalized growth,"S. cerevisiae deletion strains, locus YMR307W, strain GAS1, stronger effect = lower value",0.52 (active)
same,normalized growth,"S. cerevisiae deletion strains, locus YNL128W, strain TEP1, stronger effect = lower value",0.917
same,normalized growth,[5],0.959
same,normalized growth,"S. cerevisiae deletion strains, locus YNL298W, strain CLA4 (second series), stronger effect = lower value",0.789 (active)
same,normalized growth,[6],0.978
same,normalized growth,"S. cerevisiae deletion strains, locus YNR030W, strain Alg12, stronger effect = lower value",0.867 (active)
same,normalized growth,"S. cerevisiae deletion strains, locus YOL006C, strain TOP1, stronger effect = lower value",0.57 (active)
same,normalized growth,[7],0.797
same,normalized growth,[8],0.818 (active)
same,normalized growth,"S. cerevisiae deletion strains, locus YPR135W, strain CTF4, stronger effect = lower value",0.498 (active)
same,normalized growth,"S. cerevisiae strains, strain wild type, stronger effect = lower value",0.881 (active)
C#CC(N)CCC(=O)O (configuration not stated),normalized growth,"S. cerevisiae deletion strains, locus YAL040C, strain CLN3, stronger effect = lower value",1.02
same,normalized growth,"S. cerevisiae deletion strains, locus YCL061C, strain MRC1 (second series), stronger effect = lower value",1.01
same,normalized growth,"S. cerevisiae deletion strains, locus YER002W, strain NOP16, stronger effect = lower value",1.01
same,normalized growth,[2],1.01
same,normalized growth,[4],1.01
same,normalized growth,[5],1
same,normalized growth,"S. cerevisiae deletion strains, locus YNL175C, strain NOP13, stronger effect = lower value",1.02
same,normalized growth,"S. cerevisiae deletion strains, locus YNL197C, strain WHI3, stronger effect = lower value",1.02
same,normalized growth,"S. cerevisiae deletion strains, locus YNL224C, strain SQS1, stronger effect = lower value",1
same,normalized growth,[6],1.01
same,normalized growth,"S. cerevisiae deletion strains, locus YOR083W, strain WHI5 (second series), stronger effect = lower value",0.988
same,normalized growth,[7],0.989
same,normalized growth,[8],1.01
S=C(Nc1cc(Cl)c(Cl)cc1Cl)Nc1ccccc1Br,normalized growth,"S. cerevisiae deletion strains, locus YAR019C, strain CDC15, stronger effect = lower value",0.958
same,normalized growth,"S. cerevisiae deletion strains, locus YBL105C, strain PKC1, stronger effect = lower value",0.969
same,normalized growth,"S. cerevisiae deletion strains, locus YBR135W, strain CKS1, stronger effect = lower value",0.964
same,normalized growth,"S. cerevisiae deletion strains, locus YBR136W, strain MEC1, stronger effect = lower value",0.953
same,normalized growth,"S. cerevisiae deletion strains, locus YBR160W, strain CDC28, stronger effect = lower value",0.961
same,normalized growth,"S. cerevisiae deletion strains, locus YDL017W, strain CDC7, stronger effect = lower value",0.963
same,normalized growth,"S. cerevisiae deletion strains, locus YDL028C, strain MPS1, stronger effect = lower value",0.953
same,normalized growth,[1],0.977
same,normalized growth,"S. cerevisiae deletion strains, locus YDL108W, strain KIN28, stronger effect = lower value",0.958
same,normalized growth,"S. cerevisiae deletion strains, locus YDL132W, strain cdc53, stronger effect = lower value",0.96
same,normalized growth,"S. cerevisiae deletion strains, locus YDL214C, strain PRR2, stronger effect = lower value",0.884
same,normalized growth,"S. cerevisiae deletion strains, locus YDR052C, strain DBF4, stronger effect = lower value",0.97
same,normalized growth,"S. cerevisiae deletion strains, locus YDR054C, strain cdc34, stronger effect = lower value",0.969
same,normalized growth,"S. cerevisiae deletion strains, locus YDR226W, strain ADK1, stronger effect = lower value",0.947
same,normalized growth,"S. cerevisiae deletion strains, locus YDR477W, strain SNF1, stronger effect = lower value",0.875
same,normalized growth,"S. cerevisiae deletion strains, locus YER123W, strain YCK3, stronger effect = lower value",0.833
same,normalized growth,"S. cerevisiae deletion strains, locus YER133W, strain GLC7, stronger effect = lower value",0.87
same,normalized growth,"S. cerevisiae deletion strains, locus YFL009W, strain cdc4, stronger effect = lower value",0.963
same,normalized growth,"S. cerevisiae deletion strains, locus YFL029C, strain CAK1, stronger effect = lower value",0.949
same,normalized growth,"S. cerevisiae deletion strains, locus YFR003C, strain YPI1, stronger effect = lower value",0.969
same,normalized growth,"S. cerevisiae deletion strains, locus YFR019W, strain FAB1, stronger effect = lower value",0.899
same,normalized growth,"S. cerevisiae deletion strains, locus YFR028C, strain CDC14, stronger effect = lower value",0.943
same,normalized growth,"S. cerevisiae deletion strains, locus YGR040W, strain KSS1, stronger effect = lower value",0.861
same,normalized growth,"S. cerevisiae deletion strains, locus YGR052W, strain FMP48, stronger effect = lower value",0.848
same,normalized growth,"S. cerevisiae deletion strains, locus YGR092W, strain DBF2, stronger effect = lower value",0.77
same,normalized growth,[3],0.67 (active)
same,normalized growth,"S. cerevisiae deletion strains, locus YHR079C, strain IRE1, stronger effect = lower value",0.82
same,normalized growth,"S. cerevisiae deletion strains, locus YHR082C, strain KSP1, stronger effect = lower value",0.822
same,normalized growth,"S. cerevisiae deletion strains, locus YHR205W, strain SCH9, stronger effect = lower value",0.812
same,normalized growth,"S. cerevisiae deletion strains, locus YIL147C, strain SLN1, stronger effect = lower value",0.939
same,normalized growth,"S. cerevisiae deletion strains, locus YJL095W, strain BCK1, stronger effect = lower value",0.796
same,normalized growth,"S. cerevisiae deletion strains, locus YJL128C, strain PBS2, stronger effect = lower value",0.927
same,normalized growth,"S. cerevisiae deletion strains, locus YJL157C, strain FAR1, stronger effect = lower value",0.898
same,normalized growth,"S. cerevisiae deletion strains, locus YJR016C, strain ILV3, stronger effect = lower value",0.961
same,normalized growth,"S. cerevisiae deletion strains, locus YJR066W, strain TOR1 (second series), stronger effect = lower value",0.848
same,normalized growth,"S. cerevisiae deletion strains, locus YJR066W, strain TOR1, stronger effect = lower value",0.786
same,normalized growth,"S. cerevisiae deletion strains, locus YKL048C, strain ELM1, stronger effect = lower value",0.911
same,normalized growth,"S. cerevisiae deletion strains, locus YKL067W, strain YNK1, stronger effect = lower value",0.892
same,normalized growth,"S. cerevisiae deletion strains, locus YKL101W, strain HSL1, stronger effect = lower value",0.842
same,normalized growth,"S. cerevisiae deletion strains, locus YKL193C, strain SDS22, stronger effect = lower value",0.96
same,normalized growth,"S. cerevisiae deletion strains, locus YKL203C, strain TOR2, stronger effect = lower value",0.913
same,normalized growth,"S. cerevisiae deletion strains, locus YLR113W, strain HOG1, stronger effect = lower value",0.828 (active)
same,normalized growth,"S. cerevisiae deletion strains, locus YLR133W, strain CKI1, stronger effect = lower value",0.861
same,normalized growth,"S. cerevisiae deletion strains, locus YLR403W, strain SFP1, stronger effect = lower value",0.754
same,normalized growth,"S. cerevisiae deletion strains, locus YML070W, strain DAK1, stronger effect = lower value",0.86
same,normalized growth,"S. cerevisiae deletion strains, locus YMR001C, strain CDC5, stronger effect = lower value",0.957
same,normalized growth,"S. cerevisiae deletion strains, locus YMR205C, strain PFK2 (second series), stronger effect = lower value",0.873
same,normalized growth,"S. cerevisiae deletion strains, locus YMR277W, strain FCP1, stronger effect = lower value",0.959
same,normalized growth,"S. cerevisiae deletion strains, locus YNL006W, strain LST8, stronger effect = lower value",0.984
same,normalized growth,"S. cerevisiae deletion strains, locus YNL020C, strain ARK1, stronger effect = lower value",0.844
same,normalized growth,"S. cerevisiae deletion strains, locus YNL161W, strain CBK1, stronger effect = lower value",0.977
same,normalized growth,"S. cerevisiae deletion strains, locus YNL183C, strain NPR1, stronger effect = lower value",0.791
same,normalized growth,"S. cerevisiae deletion strains, locus YNL207W, strain RIO2, stronger effect = lower value",0.962
same,normalized growth,"S. cerevisiae deletion strains, locus YNL222W, strain SSU72, stronger effect = lower value",0.97
same,normalized growth,"S. cerevisiae deletion strains, locus YNL307C, strain MCK1 (second series), stronger effect = lower value",0.839
same,normalized growth,"S. cerevisiae deletion strains, locus YOL078W, strain AVO1, stronger effect = lower value",0.962
same,normalized growth,"S. cerevisiae deletion strains, locus YOL136C, strain PFK27, stronger effect = lower value",0.854
same,normalized growth,"S. cerevisiae deletion strains, locus YOR061W, strain CKA2, stronger effect = lower value",0.749
same,normalized growth,"S. cerevisiae deletion strains, locus YOR119C, strain RIO1, stronger effect = lower value",0.869
same,normalized growth,"S. cerevisiae deletion strains, locus YOR231W, strain MKK1, stronger effect = lower value",0.846
same,normalized growth,"S. cerevisiae deletion strains, locus YOR329C, strain SCD5, stronger effect = lower value",0.975
same,normalized growth,"S. cerevisiae deletion strains, locus YPL031C, strain PHO85, stronger effect = lower value",0.873
same,normalized growth,"S. cerevisiae deletion strains, locus YPL153C, strain RAD53, stronger effect = lower value",0.837
same,normalized growth,"S. cerevisiae deletion strains, locus YPL204W, strain HRR25, stronger effect = lower value",0.848
same,normalized growth,"S. cerevisiae deletion strains, locus YPL209C, strain IPL1, stronger effect = lower value",0.966
same,normalized growth,"S. cerevisiae deletion strains, locus YPL256C, strain CLN2, stronger effect = lower value",0.809 (active)
same,normalized growth,"S. cerevisiae deletion strains, locus YPR025C, strain CCL1, stronger effect = lower value",0.966
same,normalized growth,"S. cerevisiae deletion strains, locus YPR106W, strain ISR1, stronger effect = lower value",0.942
same,normalized growth,"S. cerevisiae deletion strains, locus YPR111W, strain DBF20, stronger effect = lower value",0.935
same,normalized growth,"S. cerevisiae deletion strains, strain NNK1, stronger effect = lower value",0.961
same,normalized growth,"S. cerevisiae deletion strains, strain TSCII, stronger effect = lower value",0.953
